Rv3671c protease: Rv3671c serine protease inhibitors, primary screen, biochemical, fluorescence polarization, M. tuberculosis H37Rv | P9WHR9 | inhibition, % at 5.96 µM | 320,000 compounds, 0.048% hits; in the data active = inhibition above about 38%;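 note: extracellular domain of Rv3671c used as enzyme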
Mtb BioA inh: M. tuberculosis BioA enzyme inhibitors, primary screen, biochemical, plate reader, single point, HTS; 7,8-diaminopelargonic acid synthase BioA (Mycobacterium tuberculosis); purified M. tuberculosis BioA enzyme; inhibition, % at 9.99 µM; 360,000 compounds, 0.096% hits; in the data active = inhibition above about 40%; inconclusive = no clear call, values can overlap the other calls
Mtb UGM inh: M. tuberculosis UGM enzyme inhibitors, primary screen, biochemical, fluorescence polarization, single point; UDP-galactopyranose mutase (Mycobacterium tuberculosis (strain ATCC 25618 / H37Rv)), …; purified UGM, fluorescence polarization probe displacement; inhibition, % at 10 µM; 320,000 compounds, 0.06% hits; in the data active = inhibition above about 10%, passing the limit was not always enough; inconclusive = no clear call, values can overlap the other calls
RecA intein inh: Mtb RecA intein splicing inhibitors, primary screen, biochemical, fluorescence, HTS; cell-free RecA intein splicing; inhibition, % (no concentration beside the values); 290,000 compounds, 0.75% hits; AID 2221, 2009; in the data active = inhibition above about 30%; inconclusive = no clear call, values can overlap the other calls
Target sequence (P9WHJ3 whole entry, looked up): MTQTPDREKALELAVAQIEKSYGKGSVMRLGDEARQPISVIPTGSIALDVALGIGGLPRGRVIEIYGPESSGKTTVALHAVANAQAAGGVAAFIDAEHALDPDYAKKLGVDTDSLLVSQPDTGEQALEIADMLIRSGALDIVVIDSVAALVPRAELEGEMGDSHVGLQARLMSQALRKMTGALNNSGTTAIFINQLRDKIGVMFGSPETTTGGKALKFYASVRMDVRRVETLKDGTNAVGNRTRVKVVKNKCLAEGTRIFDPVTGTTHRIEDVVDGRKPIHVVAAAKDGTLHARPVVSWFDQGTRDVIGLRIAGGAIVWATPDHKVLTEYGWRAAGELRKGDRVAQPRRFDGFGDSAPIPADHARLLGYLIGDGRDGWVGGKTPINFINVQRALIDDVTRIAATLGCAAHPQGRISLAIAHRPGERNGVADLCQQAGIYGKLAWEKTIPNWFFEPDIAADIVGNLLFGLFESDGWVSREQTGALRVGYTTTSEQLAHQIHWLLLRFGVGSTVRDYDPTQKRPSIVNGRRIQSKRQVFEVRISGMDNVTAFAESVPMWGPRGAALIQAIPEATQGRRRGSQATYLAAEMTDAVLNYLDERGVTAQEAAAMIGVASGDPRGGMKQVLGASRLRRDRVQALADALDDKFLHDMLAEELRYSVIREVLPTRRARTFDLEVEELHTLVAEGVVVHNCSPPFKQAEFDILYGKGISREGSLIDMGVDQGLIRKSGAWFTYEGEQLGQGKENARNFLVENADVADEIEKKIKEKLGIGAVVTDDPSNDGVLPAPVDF
TcdB inh: TcdB glycohydrolase inhibitors, primary screen, biochemical, single point, plate reader. Toxin B (Clostridioides difficile), P18177. TcdB glycohydrolase enzymatic assay. inhibition, % at 9.99 µM. 350,000 compounds, 0.24% hits; in the data active = inhibition above about 10%
FadD28 binding: inhibitors of FadD28 bisubstrate probe binding, primary screen, biochemical, fluorescence polarization, single point; inhibition, % at 12.5 µM; 360,000 compounds, 0.22% hits; Mycobacterium tuberculosis FadD28 fatty-acid-AMP ligase; AID 588549, 2011; in the data active = inhibition above about 8.5%, passing the limit was not always enough; inconclusive = no clear call, values can overlap the other calls
GFP chromophore: counter-screen: blocks GFP chromophore formation, dose response, counter-screen, biochemical, fluorescence, homogeneous; cell-free GFP chromophore formation; 2,100 compounds, 83% hits; shares compounds with RecA intein inh; EC50, µM; AID 434968, 2010; call rule not given here
Numbers stand for hits; . = inactive; ? = inconclusive; / = not tested or not shown. An excerpt weighted towards active compounds, which were near 0.97% of everything screened.

SMILES	Rv3671c protease	Mtb BioA inh	Mtb UGM inh	RecA intein inh	TcdB inh	FadD28 binding	GFP chromophore
c1ccc(CSc2nnc(-c3cccnc3)o2)cc1	.	/	.	.	/	.	/
O=S(=O)(c1cccc(F)c1)N1CCN(Cc2cccc(OCCO)c2)CC1	/	/	/	/	.	/	/
CNC[C@H]1Oc2ncc(C#CC3(O)CCCC3)cc2C(=O)N([C@H](C)CO)C[C@H]1C	/	.	/	/	.	/	/
O=[N+]([O-])c1cc([N+](=O)[O-])c2cc3ccccc3nc2c1	.	.	.	93	.	.	4.9
C[C@H](CO)N1C[C@H](C)[C@H](CN(C)Cc2cccc3c2OCCCO3)OCc2ccccc2-c2c(n(C)c3ccccc23)C1=O	/	/	/	/	.	/	/
COc1ccc(C(=O)c2c(C(F)(F)F)oc3c2C(=O)c2ccccc2C3=O)cc1OC	.	.	.	66.8	/	.	11.4
COCC(=O)N(C)C[C@H]1Oc2cc(C3=CCCC3)ccc2S(=O)(=O)N([C@H](C)CO)C[C@@H]1C	/	.	/	/	/	/	/
Nc1ccc(S(=O)(=O)NC2=NCCCCC2)cc1N	.	.	.	.	.	.	/
O=C(Nc1ccc(-c2nc3ccccc3[nH]2)cc1)c1ccc2c(c1)OCO2	.	.	.	.	.	.	/
COc1ccc(Nc2ccc3c(c2)=NC2(CCCCC2)[N+]=3[O-])cc1	.	.	.	79.2	/	.	10.1
COC1=C(N)C(=O)c2nc(-c3nc(C(=O)O)c(C)c(-c4ccc(OC)c(OC)c4O)c3N)ccc2C1=O	.	.	/	/	/	/	/
Cc1cccc(NC(=S)N/N=C2/CCCCc3ccccc32)c1	.	.	.	30	/	.	.
CCCc1[nH][nH]c(=O)c1C(c1ccc(Br)cc1)C(C#N)C#N (stereo unspecified)	.	.	.	66	/	.	11
COc1cccc(C#Cc2ccc3c(c2)[C@H]2[C@H](CCN2C(=O)c2ccc4c(c2)OCO4)[C@H](CO)N3)c1	/	/	/	/	.	/	/
CCCn1c(=O)[nH]c(=O)c2c1nc(-c1ccc(OC(F)F)c(OC)c1)n2CCOC	.	.	.	52.5	/	.	.
Cc1cc(C)nc(N2N=C(C(C)(C)C)CC2=O)n1	.	.	.	40	.	.	34
C[C@@H]1CN([C@@H](C)CO)S(=O)(=O)c2ccc(C3=CCCCC3)cc2O[C@H]1CN(C)C(=O)c1ccc(F)cc1	/	.	/	/	.	/	/
CCc1ccc(S(=O)(=O)/N=C2\C=C(Nc3ccc(O)cc3)C(=O)c3ccccc32)cc1	.	.	.	97	/	?	0.5
O=[N+]([O-])/C(C(Cl)=C(Cl)Cl)=C(/Sc1ccccc1)N1CCCCC1	.	/	.	34	.	.	.
COc1ccc(Oc2c(OC)cc([N+](=O)[O-])c3ncccc23)cc1	/	.	/	/	.	.	/
O=C1NC(=S)S/C1=C/c1ccc(OC(=O)c2ccco2)cc1	.	.	.	.	.	.	/
CN1/C(=C\C=C(/C#N)C(=O)Nc2ccc(Cl)cc2)C(C)(C)c2ccccc21	.	/	.	.	/	.	/
COC(=O)c1cnn(-c2ccc(F)cc2F)c1/C=N/NC(=S)NC(C)(C)C	.	.	.	/	.	.	/
[O-][N+]1=c2ccc(Nc3ccccc3)cc2=NC12CCCCC2	.	.	.	80.0	/	.	11
C[C@@H]1CN([C@@H](C)CO)C(=O)c2cccc(NC(=O)c3ccncc3)c2O[C@@H]1CN(C)Cc1ccc(C(=O)Nc2ccccc2N)cc1	/	.	/	/	.	/	/
SMILES	Rv3671c protease	Mtb BioA inh	Mtb UGM inh	RecA intein inh	TcdB inh	FadD28 binding	GFP chromophore
Cc1cccc(C)c1-n1cccc1/C=C1\SC(=S)N(c2cccc(C(=O)O)c2)C1=O	.	/	.	33	.	.	11
Cc1oc2c(c1C(=O)c1ccccc1)C(=O)C(=O)c1ccccc1-2	.	.	.	.	/	.	/
COc1cc(NC(C)CCCN)c2ncccc2c1Oc1ccccc1 (stereo unspecified)	.	/	/	35.9	/	.	33.5
CC1=NNC(=O)C1Oc1ccccc1 (stereo unspecified)	.	/	.	96	.	.	1.1
[O-]/C(=C(\C(=S)Nc1cccc2ccccc12)[n+]1cccc(CO)c1)c1ccc(Cl)s1	/	/	/	/	.	.	/
CCOc1cc(/C=C(\C#N)C(=O)Nc2cccc(C(=O)O)c2)cc(Br)c1OC(=O)c1ccc(OC)cc1	.	.	.	38	.	.	21
COC(CNC(=O)c1ccc2c3c(onc13)-c1ccccc1C2=O)OC	.	.	27	53	.	.	20
CC(=O)c1cccc(NC(=O)CSc2ncc(C(=O)Nc3ccccc3)c(=O)n2C)c1	.	.	.	37	.	.	.
Cc1nn(-c2ccccc2)c2c1C(c1ccco1)C(C#N)=C(N)O2 (stereo unspecified)	.	.	.	68.1	/	.	17.8
CC(C)NC(=S)NC(c1ccccc1)(c1ccccc1)c1ccccc1	.	.	.	32	.	.	.
Cc1ccsc1C=Nc1ccc(O)cc1	.	.	.	78	/	.	36
CCNC(=O)C[C@@H]1CC[C@@H]2[C@H](COc3ccc(NC(=O)Nc4ccc(Cl)cc4)cc3C(=O)N2C)O1	/	.	/	/	.	/	/
CCNC1=C(Cl)C(=O)c2ccccc2C1=O	.	.	.	75.9	/	.	33.4
NS(=O)(=O)c1ccc(N=Cc2c(O)c3ccccc3oc2=O)cc1	.	/	.	36.6	.	.	.
CCn1c(Cl)c(C=O)s/c1=N\S(=O)(=O)c1ccccc1	.	.	.	88.9	.	.	14.7
CCN1[C@@H]2c3ccc(C4=CCCC4)c(=O)n3C[C@@H]2[C@@H](CO)[C@@H]1C(=O)NCCc1ccccc1	/	.	/	/	.	/	/
C#CCOCCOCCOCCNc1nc(N2CCN(C(=O)CCCCCCCCCCNC(=O)[C@H](CCCCN)n3cc(C[C@@H](C)CC)nn3)CC2)nc(N2CCN(C(=O)CCCCCCCCCCNC(=O)[C@H](CCCN=C(N)N)n3cc(C[C@@H](C)CC)nn3)CC2)n1	.	.	.	/	/	.	/
C[C@@H]1CN([C@@H](C)CO)C(=O)c2cc(NC(=O)Nc3ccccc3)ccc2O[C@@H](C)CCCCO[C@H]1CN(C)C(=O)CCC(F)(F)F	/	.	/	/	.	/	/
C[C@H]1CN([C@@H](C)CO)C(=O)c2cc(C#CCN(C)C)cnc2O[C@H]1CN(C)C(=O)CCN1CCCCC1	/	.	/	/	.	/	/
C[C@H]1CN([C@@H](C)CO)C(=O)c2cc(-c3cccc(C#N)c3)cnc2O[C@@H]1CN(C)Cc1ccccc1	/	.	/	/	.	/	/
COc1ccc2c3c([nH]c2c1)[C@@H](CO)N(C(=O)c1ccccc1)CC31CN(C)C1	/	/	/	/	.	/	/
C[C@@H]1CN([C@@H](C)CO)C(=O)c2cc(Br)cnc2O[C@@H]1CN(C)Cc1ccc(C(=O)O)cc1	/	.	/	/	.	/	/

Screening data (PubChem BioAssay)
